This passage reports growth results from PubChem BioAssay (NCI).

Among the test systems are RPMI-8226 leukemia; OVCAR-8 ovarian; OVCAR-5 ovarian; SK-OV-3 ovarian; IGROV1 ovarian; OVCAR-3 ovarian; HS 578T breast; NCI/ADR-RES ovarian; T-47D breast; OVCAR-4 ovarian.
Assay in all cases: NCI-60 one-dose screen, 48 h (100 = growth as untreated, 0 = no growth, -100 = all killed)
Details in all cases: 10 µM unless noted

The panel holds about 83,000 compounds, 20% with a hit somewhere; the sample as a whole holds those more often.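 Activity criterion: percent growth below 10, measured after cells in 96-well plates were exposed to a single compound concentration for 48 hours.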 Unmarked numbers belong to inactive results. Active and inactive are the calls of the source.

Take `COc1cc(C(=O)Nc2cc(O)c(C/C=C(\C)CCC=C(C)C)c(O)c2)cc2c1O[C@]1(C)CC[C@@H](O)C(C)(C)[C@H]1C2`: the growth is -23.6% (active) in the assay with RPMI-8226 leukemia; 29.9% in the assay on OVCAR-8 ovarian; 48.5% with OVCAR-5 ovarian; 17.9% in the assay with SK-OV-3 ovarian; 33.7% in the assay on IGROV1 ovarian; 5.54% (active) in the assay on OVCAR-3 ovarian. Moreover, the growth is -1.79% (active) with HS 578T breast, 57.7% with NCI/ADR-RES ovarian and 9.68% (active) in the assay on T-47D breast.

Take `COc1ccc(-c2nnc(N3CCN(C(=O)CN4CCN(c5ccccc5)CC4)CC3)nc2-c2ccc(OC)cc2)cc1`: the growth in the assay with RPMI-8226 leukemia was -58.3% (active); with OVCAR-8 ovarian, 42%; in the assay with OVCAR-5 ovarian it was 78.6%; with SK-OV-3 ovarian, 74.4%; in the assay on IGROV1 ovarian it was 34.3%; in the assay with OVCAR-3 ovarian it was 33.8%. Besides, the values for the growth in the assay on HS 578T breast, in the assay on NCI/ADR-RES ovarian and with T-47D breast were 55.4%, 42.1% and 16.8%, respectively.

Turning to `CSc1cccc(NC(=O)Nc2nc3c(C)cccc3s2)c1`, the growth in the assay on RPMI-8226 leukemia is 60.7%; in the assay on OVCAR-8 ovarian, 93.9%; in the assay with OVCAR-5 ovarian it was 117%; in the assay on SK-OV-3 ovarian, 97.1%; in the assay with IGROV1 ovarian, 90.2%; in the assay with OVCAR-3 ovarian, 117%. Besides, the growth was 87.7% with HS 578T breast, 91.5% in the assay on NCI/ADR-RES ovarian and 95% in the assay with T-47D breast.

With `Cc1nnc(/N=C2\NC(=O)/C(=C/c3ccc(N(C)C)cc3)S2)s1`, the growth was 58.9% in the assay on RPMI-8226 leukemia; 78.6% in the assay with OVCAR-8 ovarian; 99.9% in the assay on OVCAR-5 ovarian; 72% in the assay on SK-OV-3 ovarian; 60% in the assay with IGROV1 ovarian; 45.4% with OVCAR-3 ovarian. Moreover, the growth with HS 578T breast was 85.6%; in the assay with NCI/ADR-RES ovarian it was 52.2%; in the assay on T-47D breast it was 73.6%.

As for `CN(C)[C@@H]1C(=O)C(C(N)=O)=C(O)[C@@]2(O)C(=O)C3=C(O)c4c(O)cc(CN5CCc6ccccc6C5)c(Cl)c4C[C@H]3C[C@@H]12`, the growth with RPMI-8226 leukemia was -46.2% (active); with OVCAR-8 ovarian, -80.9% (active); in the assay on OVCAR-5 ovarian, -87.1% (active); with SK-OV-3 ovarian it was -93.3% (active); with IGROV1 ovarian, -73.2% (active); in the assay on OVCAR-3 ovarian, -83.3% (active). The growth in the assay with HS 578T breast is -57.7% (active); in the assay on NCI/ADR-RES ovarian, -83.7% (active); with T-47D breast it was -41.4% (active).

Turning to `Cc1cc(C)cc(Nc2nccc(-c3c(-c4ccc(F)cc4)ncn3C3CCNCC3)n2)c1`, the growth in the assay on RPMI-8226 leukemia was -3.31% (active); in the assay on OVCAR-8 ovarian, -24.8% (active); with OVCAR-5 ovarian it was 35.2%; in the assay with SK-OV-3 ovarian, 9.09% (active); with IGROV1 ovarian, -40.1% (active); in the assay with OVCAR-3 ovarian, 5.97% (active). Further, the results for the growth in the assay with HS 578T breast, in the assay with NCI/ADR-RES ovarian and in the assay on T-47D breast were 24.3%, 15.3% and 15.2%, respectively.

Turning to `COc1ccc2c(c1)/C(=C1\S/C(=N/c3nnc(C)s3)NC1=O)C(=O)N2Cc1ccc(Cl)cc1`, the growth is 40.3% in the assay with RPMI-8226 leukemia; 52.2% with OVCAR-8 ovarian; 90.5% in the assay with OVCAR-5 ovarian; 70% in the assay on SK-OV-3 ovarian; 41.9% in the assay on IGROV1 ovarian; 42.2% in the assay with OVCAR-3 ovarian. The growth in the assay on HS 578T breast is 55.1%; in the assay with NCI/ADR-RES ovarian, 32%; in the assay with T-47D breast, 42%.

With `Cc1ccc2nc3nc4ccc[nH]c4cc3c2c1`, the growth in the assay on RPMI-8226 leukemia was 49.3%; in the assay on OVCAR-8 ovarian it was 99.7%; in the assay with OVCAR-5 ovarian, 90.9%; in the assay on SK-OV-3 ovarian, 89.2%; with IGROV1 ovarian, 68.2%; with OVCAR-3 ovarian, 77.6%. The growth was 90.2% in the assay with HS 578T breast, 99.9% with NCI/ADR-RES ovarian and 10.3% with T-47D breast.

Turning to `S=C(Nc1ccccc1)c1ccccn1`, the growth is 56.5% with RPMI-8226 leukemia; 88.9% in the assay on OVCAR-5 ovarian; 100% in the assay on OVCAR-4 ovarian; 90.9% in the assay on SK-OV-3 ovarian; 1.38% (active) in the assay on IGROV1 ovarian; 67.7% in the assay with OVCAR-3 ovarian. In addition, the growth was 101% in the assay with HS 578T breast, 93.1% in the assay with NCI/ADR-RES ovarian and 96.6% in the assay on T-47D breast.

In the case of `O=C1Nc2ccccc2C12C=C(c1ccccc1)Nc1c2c(-c2ccccc2)nn1-c1ccccc1` (stereo not given), the growth with RPMI-8226 leukemia was 40.8%; in the assay on OVCAR-5 ovarian, 73%; in the assay with OVCAR-4 ovarian it was 78%; in the assay with SK-OV-3 ovarian, 87%; with IGROV1 ovarian, 67.9%; with OVCAR-3 ovarian, 70.3%. In addition, the growth with HS 578T breast was 78.9%; in the assay on NCI/ADR-RES ovarian, 66.2%; in the assay on T-47D breast it was 61.7%.

As for `CCOC(=O)c1c(C)nc2c(c1N)CC(=O)N2CCc1ccccc1`, the growth in the assay with RPMI-8226 leukemia was -6.34% (active); with OVCAR-5 ovarian, 53.3%; with OVCAR-4 ovarian it was 62.8%; with SK-OV-3 ovarian, 45.6%; in the assay on IGROV1 ovarian, 28.7%; with OVCAR-3 ovarian it was 35.4%. For the same compound, the growth in the assay on HS 578T breast is 41.1%; in the assay on NCI/ADR-RES ovarian, 30.1%; in the assay with T-47D breast, 53.9%.

In the case of `COc1cc2cc(c1Cl)N(C)C(=O)C[C@H](OC(=O)[C@H](C)N(C)C(=O)CCS)C[C@]1(C)O[C@H]1[C@H](C)[C@@H]1C[C@@](O)(NC(=O)O1)[C@H](OC)/C=C/C=C(\C)C2`, the growth is 24.4% in the assay on RPMI-8226 leukemia; 44% in the assay with OVCAR-5 ovarian; 28.8% with OVCAR-4 ovarian; 18.7% in the assay with SK-OV-3 ovarian; 18.5% in the assay with IGROV1 ovarian; -4.97% (active) in the assay on OVCAR-3 ovarian. Also, the growth was 20.9% in the assay with HS 578T breast, 10.5% in the assay with NCI/ADR-RES ovarian and 61.2% in the assay with T-47D breast.

For the compound `C#C[C@@]1(O)[C@@H](CO)O[C@@H](n2ccc3c(N)ncnc32)[C@@H]1O`, the growth with RPMI-8226 leukemia was 4.21% (active); in the assay on OVCAR-5 ovarian, 25.6%; in the assay on OVCAR-4 ovarian, 0.622% (active); in the assay with SK-OV-3 ovarian it was -7.62% (active); in the assay with IGROV1 ovarian, 4.28% (active); with OVCAR-3 ovarian, 18.2%. In addition, the growth in the assay with HS 578T breast was 51.6%; with NCI/ADR-RES ovarian, -9.78% (active); in the assay on T-47D breast it was -34% (active).

`C=C1C(=O)O[C@H]2[C@H]1CCC(/C=N/c1ncc(Br)cc1N)=C\CC[C@@]1(C)O[C@@H]21`: the growth with RPMI-8226 leukemia is -24.1% (active); in the assay with OVCAR-5 ovarian it was 49.4%; with OVCAR-4 ovarian it was 37%; with SK-OV-3 ovarian, 69.3%; in the assay on IGROV1 ovarian, -1.81% (active); in the assay with OVCAR-3 ovarian it was -58.3% (active). In addition, the growth is 32.4% in the assay on HS 578T breast and 5.65% (active) in the assay on T-47D breast.
